Test results: PubChem BioAssay (Tox21)
Inconclusive results are not listed. The source made the active and inactive calls. Calls come from the whole dose curve; as a rule, active = well fitted inhibition curve with a large enough effect in the repeat runs; inconclusive = weak or mixed curves; inactive = flat fitted curve, though single readings scatter.

target: Luciferin 4-monooxygenase (Photinus pyralis) (UniProt P08659); assay: qHTS assay to identify small molecule inhibitors of firefly luciferase (AID 1224835); note: nearly all actives have a fitted effect of over 25% in size; settings: purified P. pyralis luciferase, luminescence inhibition; series mostly up to 115 µM; activity change, negative = inhibition: at the top concentration
Outline: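 Quantitative HTS format; KM concentrations of both substrates. Purified P. pyralis FLuc activity quantified from luminescence images.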
% is set by controls: 0 for no effect and ±100 for the full control effect; potency is the fitted concentration of half-maximal effect.

Luciferin 4-monooxygenase (Photinus pyralis), sequence (P08659 whole entry, looked up): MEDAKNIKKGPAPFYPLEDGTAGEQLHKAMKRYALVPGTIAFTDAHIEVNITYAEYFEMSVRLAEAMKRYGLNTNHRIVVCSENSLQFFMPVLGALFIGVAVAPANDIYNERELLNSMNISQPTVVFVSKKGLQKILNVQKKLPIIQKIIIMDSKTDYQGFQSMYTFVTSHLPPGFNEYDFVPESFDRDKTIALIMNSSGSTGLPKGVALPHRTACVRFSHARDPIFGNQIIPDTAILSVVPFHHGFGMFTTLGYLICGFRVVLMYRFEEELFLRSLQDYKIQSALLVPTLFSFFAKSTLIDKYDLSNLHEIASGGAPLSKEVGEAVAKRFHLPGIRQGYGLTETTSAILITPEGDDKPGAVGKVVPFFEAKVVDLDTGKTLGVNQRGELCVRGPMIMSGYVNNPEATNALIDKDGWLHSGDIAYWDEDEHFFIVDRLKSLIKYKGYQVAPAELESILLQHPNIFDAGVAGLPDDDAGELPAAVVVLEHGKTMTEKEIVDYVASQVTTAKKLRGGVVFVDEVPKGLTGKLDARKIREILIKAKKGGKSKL

| Structure (SMILES) | activity change, negative = inhibition | Potency |
| --- | --- | --- |
| CCOc1ccc(N)c([N+](=O)[O-])c1 | -10.1% (inactive) | – |
| CN1CCC(=C2c3ccccc3Sc3ccccc32)CC1 | -3.23% [at 52.9 µM] (inactive) | – |
| CCc1c(C(=O)NN2CCCCC2)nn(-c2ccc(Cl)cc2Cl)c1-c1ccc(Br)cc1 | 5.74% (inactive) | – |
| OCCN1CCN(CCCN2c3ccccc3C=Cc3ccccc32)CC1 | -0.159% [at 52.9 µM] (inactive) | – |
| CC(=O)c1ccc2c(c1)N(CCCN(C)C)c1ccccc1S2 | 2.96% [at 52.9 µM] (inactive) | – |
| CCCCC/C=C\C/C=C\CCCCCCCC(=O)NC(C)c1ccccc1 (centres undefined) | 0.928% [at 52.9 µM] (inactive) | – |
| Cc1c(N)cccc1[N+](=O)[O-] | 3% (inactive) | – |
| C[C@H](CCC(=O)O)[C@H]1CC[C@H]2[C@@H]3CC[C@@H]4C[C@H](O)CC[C@]4(C)[C@H]3C[C@H](O)[C@]12C | -10.8% (inactive) | – |
| CCCCCCCCCCCCCCCCOS(=O)(=O)O | 4.72% [at 52.9 µM] (inactive) | – |
| CCOC(=O)COC(=O)c1cc(Oc2ccc(C(F)(F)F)cc2Cl)ccc1[N+](=O)[O-] | 0.472% (inactive) | – |
| CC(C)OC(=O)C(C)N(C(=O)c1ccccc1)c1ccc(F)c(Cl)c1 (centres undefined) | 0.815% (inactive) | – |
| CCCCCCCCCCCCCCCCCCOS(=O)(=O)O | -0.0153% (inactive) | – |
| CCCCC(CC)CN1C(=O)C2C3C=CC(C3)C2C1=O (centres undefined) | 2.34% (inactive) | – |
| COC(=O)C1=C(C)NC(COC(N)=O)=C(C(=O)OC(C)C)C1c1cccc(Cl)c1Cl (centres undefined) | 7.34% [at 52.9 µM] (inactive) | – |
| CCCOC(C(=O)OC1CCN(C)CC1)(c1ccccc1)c1ccccc1 | 3.02% [at 52.9 µM] (inactive) | – |
| CCOC(=O)C1=C[C@]2(CC)CCCN3CCc4c(n1c1ccccc41)[C@@H]32 | 3.33% [at 52.9 µM] (inactive) | – |
| COc1cc2nc(N(C)CCCNC(=O)C3CCCO3)nc(N)c2cc1OC (centres undefined) | 4.87% [at 52.9 µM] (inactive) | – |
| Cn1c(=O)cc(Oc2ccc(F)cc2F)c2cnc(NCC(C)(C)O)nc21 | -2.57% (inactive) | – |
| O=C(Nc1ccccc1)c1ccccc1O | – | 15.9 µM (active) |
| CCCCC1=NC2(CCCC2)C(=O)N1Cc1ccc(-c2ccccc2-c2nn[nH]n2)cc1 | 0.33% [at 52.9 µM] (inactive) | – |
| CN(C)C(=O)NC1(c2ccccc2)CCN(CC[C@@]2(c3ccc(F)c(F)c3)CN(C(=O)c3ccccc3)CCO2)CC1 | 6.31% (inactive) | – |
| CN1CCC(N(Cc2cccs2)c2ccccc2)CC1 | -4.65% [at 52.9 µM] (inactive) | – |
| CCN(CC)CCOC(=O)C(Cc1cccc2ccccc12)CC1CCCO1 (centres undefined) | -1.27% [at 52.9 µM] (inactive) | – |
| CCOC(=O)NCCOc1ccc(Oc2ccccc2)cc1 | – | 31.7 µM (active) |
| CN(C)CCCN1c2ccccc2Sc2ccccc21 | -0.0598% [at 52.9 µM] (inactive) | – |
| CN(C)c1ccc(C(c2ccccc2)c2ccc(N(C)C)cc2)cc1 | -0.374% (inactive) | – |
| COc1ccc(C(=O)c2ccc(OC)cc2O)c(O)c1 | – | 28.5 µM (active) |
| CNCCCCOc1ccccc1Cc1ccccc1 | 0.206% [at 52.9 µM] (inactive) | – |
| O=C1OC(CN2CCOCC2)CN1/N=C/c1ccc([N+](=O)[O-])o1 (centres undefined) | 7.79% [at 52.9 µM] (inactive) | – |
